This is part of a sample that, as a whole, favours compounds with a hit. Of some 79,000 tested, about 15% had one in any assay. Unmarked numbers belong to inactive results. Activity calls are given as the source filed them. Rule as the data show it: active = growth inhibition above about 70%; inactive = the rest.

Assay [1] in a line: NCI Yeast Anticancer Drug Screen. Data for the rad50 strain (AID 155).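 Also: 0% = growth of vehicle-only cultures of the same strain.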 The conditions noted are these: S. cerevisiae rad50 strain growth inhibition, stronger effect = higher value. The essentials: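 Readout: growth inhibition relative to vehicle-treated cultures. Compound exposure was carried out in a genetically defined yeast strain deficient in DNA damage repair.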
The nature of assay [2]: NCI Yeast Anticancer Drug Screen. Data for the mec2-1 strain (AID 157). The conditions noted are these: S. cerevisiae mec2-1 strain, stronger effect = higher value. The procedure, abridged:
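mec2-1 yeast strain, carrying an alteration in DNA damage repair or cell cycle control, was exposed to compounds; growth inhibition was measured relative to vehicle-treated controls.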

A short description of assay [3]: NCI Yeast Anticancer Drug Screen. Data for the sgs1 mgt1 strain (AID 161).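 Also: 0% = growth of cultures given vehicle only.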 As to conditions: S. cerevisiae sgs1 mgt1 strain, stronger effect = higher value. The procedure, abridged:
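Percent growth inhibition was derived by comparing compound-exposed mutant yeast with vehicle-exposed cultures. The strain carries alterations in DNA damage repair.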

A short description of assay [4]: NCI Yeast Anticancer Drug Screen. Data for the cln2 rad14 strain (AID 165).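 Also: 0% = growth equal to vehicle treated cultures.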 The conditions noted are these: S. cerevisiae cln2 rad14 strain, stronger effect = higher value. The procedure, abridged:
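Yeast carrying cln2 and rad14 alterations (cell cycle control and DNA damage repair) were exposed to compounds. Growth inhibition was measured against vehicle-treated controls.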

Assay [5] can be described thus: NCI Yeast Anticancer Drug Screen. Data for the bub3 strain (AID 167). As to conditions: S. cerevisiae bub3 mutant strain, stronger effect = higher value. The essentials: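 Readout: yeast growth inhibition, expressed relative to vehicle-only wells. The test organism is a mutant strain from a panel with lesions in DNA repair or checkpoint genes.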
Assay [6] in a line: NCI Yeast Anticancer Drug Screen. Data for the mlh1 rad18 strain (AID 175). The conditions noted are these: S. cerevisiae mlh1 rad18 strain growth inhibition, stronger effect = higher value. The essentials:
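Growth inhibition of the yeast strain was measured after compound exposure and expressed relative to vehicle-treated controls. The strain carries defined defects in DNA damage repair.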

Where [7] appears, read: at 5.0 µM (retest, dose inferred, filed as 0.5).
Setting [8] is: at 50.0 µM (retest, dose inferred, filed as 5.0).

Take `O=C1CCCC1Cl` (configuration not stated): the growth inhibition in assay [1] (setting [7]) is -2%; in assay [1] (setting [8]), 3%; in assay [1] (at 50.0 µM), 39.8%; in assay [2] (setting [7]) it was -2%; in assay [2] (setting [8]) it was -3%; in assay [2] (at 50.0 µM) it was 82.6% (active). For the same compound, the growth inhibition in assay [3] (setting [7]) was -4%; in assay [3] (setting [8]), 0%; in assay [3] (at 50.0 µM) it was 12.5%; in assay [4] (setting [7]), -2%; in assay [4] (setting [8]), -8%; in assay [4] (at 50.0 µM), 81.9% (active). Also, the growth inhibition in assay [5] (setting [7]) is 4%; in assay [5] (setting [8]) it was -4%; in assay [5] (at 50.0 µM), 99.3% (active); in assay [6] (setting [7]), -3%; in assay [6] (setting [8]), 3%; in assay [6] (at 50.0 µM) it was 56.9%.

As to `CC(=O)[O][Sn]([CH3])([CH3])[c]1ccccc1`, the growth inhibition was 2% in assay [1] (setting [7]); 78% (active) in assay [1] (setting [8]); 81.2% (active) in assay [1] (at 50.0 µM); 3% in assay [2] (setting [7]); 50% in assay [2] (setting [8]); 82.8% (active) in assay [2] (at 50.0 µM). The growth inhibition in assay [3] (setting [7]) is 1%; in assay [3] (setting [8]), 92% (active); in assay [3] (at 50.0 µM) it was 92.5% (active); in assay [4] (setting [7]) it was -13%; in assay [4] (setting [8]), 77% (active); in assay [4] (at 50.0 µM), 74.9% (active). Moreover, the growth inhibition was -6% in assay [5] (setting [7]); 83% (active) in assay [5] (setting [8]); 84.2% (active) in assay [5] (at 50.0 µM); 3% in assay [6] (setting [7]); 94% (active) in assay [6] (setting [8]); 96.3% (active) in assay [6] (at 50.0 µM).

Take `O=[N+]([O-])c1ccc([N+](=O)[O-])c2ccccc12`: the growth inhibition is 37% in assay [1] (setting [7]); 99% (active) in assay [1] (setting [8]); 86.5% (active) in assay [1] (at 50.0 µM); 47% in assay [2] (setting [7]); 99% (active) in assay [2] (setting [8]); 61.7% in assay [2] (at 50.0 µM). Moreover, the growth inhibition is 61% in assay [3] (setting [7]); 97% (active) in assay [3] (setting [8]); 91.1% (active) in assay [3] (at 50.0 µM); 82% (active) in assay [4] (setting [7]); 97% (active) in assay [4] (setting [8]); 67.9% in assay [4] (at 50.0 µM). Also, the growth inhibition was 45% in assay [5] (setting [7]); 95% (active) in assay [5] (setting [8]); 85.7% (active) in assay [5] (at 50.0 µM); 31% in assay [6] (setting [7]); 99% (active) in assay [6] (setting [8]); 22.8% in assay [6] (at 50.0 µM).

Turning to `CC(=O)[O-].CC(=O)[O-].O=C(N/N=C/c1cc(Cl)cc(Cl)c1[OH2+])c1ccncc1.[Co+2]`, the growth inhibition is 6% in assay [1] (setting [7]); 23% in assay [1] (setting [8]); 51.6% in assay [1] (at 50.0 µM); 17% in assay [2] (setting [7]); 41% in assay [2] (setting [8]); 61.9% in assay [2] (at 50.0 µM). Further, the growth inhibition in assay [3] (setting [7]) is 7%; in assay [3] (setting [8]), 33%; in assay [3] (at 50.0 µM), 58.2%; in assay [4] (setting [7]) it was 5%; in assay [4] (setting [8]), 13%; in assay [4] (at 50.0 µM) it was 26.4%. Besides, the growth inhibition in assay [5] (setting [7]) was 2%; in assay [5] (setting [8]), 9%; in assay [5] (at 50.0 µM), 48%; in assay [6] (setting [7]), 4%; in assay [6] (setting [8]) it was 39%; in assay [6] (at 50.0 µM), 73.5% (active).

In the case of `[Cl][Hg][c]1ccco1`, the growth inhibition was 99% (active) in assay [1] (setting [7]); 99% (active) in assay [1] (setting [8]); 99.5% (active) in assay [1] (at 50.0 µM); 100% (active) in assay [2] (setting [7]); 99% (active) in assay [2] (setting [8]); 99.5% (active) in assay [2] (at 50.0 µM). Also, the growth inhibition in assay [3] (setting [7]) is 100% (active); in assay [3] (setting [8]), 100% (active); in assay [3] (at 50.0 µM), 99.7% (active); in assay [4] (setting [7]), 99% (active); in assay [4] (setting [8]), 99% (active); in assay [4] (at 50.0 µM), 99% (active). Moreover, the growth inhibition is 100% (active) in assay [5] (setting [7]); 100% (active) in assay [5] (setting [8]); 99.4% (active) in assay [5] (at 50.0 µM); 99% (active) in assay [6] (setting [7]); 99% (active) in assay [6] (setting [8]); 99.2% (active) in assay [6] (at 50.0 µM).

Take `O=C1C(F)=C(N2CC2)C(=O)C(N2CCOCC2)=C1N1CC1`: the growth inhibition in assay [1] (setting [7]) was 94% (active); in assay [1] (setting [8]), 98% (active); in assay [1] (at 50.0 µM) it was 90% (active); in assay [2] (setting [7]), 99% (active); in assay [2] (setting [8]) it was 98% (active); in assay [2] (at 50.0 µM) it was 89.8% (active). For the same compound, the growth inhibition was 98% (active) in assay [3] (setting [7]); 98% (active) in assay [3] (setting [8]); 89.8% (active) in assay [3] (at 50.0 µM); 98% (active) in assay [4] (setting [7]); 96% (active) in assay [4] (setting [8]); 84.5% (active) in assay [4] (at 50.0 µM). Also, the growth inhibition in assay [5] (setting [7]) is 99% (active); in assay [5] (setting [8]), 97% (active); in assay [5] (at 50.0 µM) it was 91.9% (active); in assay [6] (setting [7]), 97% (active); in assay [6] (setting [8]), 97% (active); in assay [6] (at 50.0 µM), 92% (active).

For `[N-]=[N+]=NS(=O)(=O)c1ccccc1S(=O)(=O)N=[N+]=[N-]`, the growth inhibition in assay [1] (setting [7]) was 13%; in assay [1] (setting [8]) it was 99% (active); in assay [1] (at 50.0 µM) it was 99.2% (active); in assay [2] (setting [7]), 8%; in assay [2] (setting [8]), 100% (active); in assay [2] (at 50.0 µM), 92.6% (active). The growth inhibition in assay [3] (setting [7]) was 9%; in assay [3] (setting [8]), 99% (active); in assay [3] (at 50.0 µM) it was 99.8% (active); in assay [4] (setting [7]), 67%; in assay [4] (setting [8]) it was 99% (active); in assay [4] (at 50.0 µM), 74.8% (active). For the same compound, the growth inhibition in assay [5] (setting [7]) was -2%; in assay [5] (setting [8]) it was 97% (active); in assay [5] (at 50.0 µM) it was 49.1%; in assay [6] (setting [7]), 18%; in assay [6] (setting [8]) it was 99% (active); in assay [6] (at 50.0 µM), 99.6% (active).

Turning to `CC(=O)[C-](Cl)C(C)=O.CC(=O)[C-](Cl)C(C)=O.CC(=O)[C-](Cl)C(C)=O.[Ru+3]`, the growth inhibition in assay [1] (setting [7]) is 16%; in assay [1] (setting [8]) it was 98% (active); in assay [1] (at 50.0 µM), 34.6%; in assay [2] (setting [7]) it was 15%; in assay [2] (setting [8]) it was 99% (active); in assay [2] (at 50.0 µM) it was 84.8% (active). Besides, the growth inhibition in assay [3] (setting [7]) was 16%; in assay [3] (setting [8]), 99% (active); in assay [3] (at 50.0 µM), 53.8%; in assay [4] (setting [7]), 8%; in assay [4] (setting [8]) it was 99% (active); in assay [4] (at 50.0 µM), -1.7%. The growth inhibition was -1% in assay [5] (setting [7]); 99% (active) in assay [5] (setting [8]); -17.4% in assay [5] (at 50.0 µM); 6% in assay [6] (setting [7]); 99% (active) in assay [6] (setting [8]); 76.8% (active) in assay [6] (at 50.0 µM).

Regarding `OC(c1ccccc1)(c1ccccc1)c1ccccn1`, the growth inhibition was -6% in assay [1] (setting [7]); -9% in assay [1] (setting [8]); 4.55% in assay [1] (at 50.0 µM); -14% in assay [2] (setting [7]); 2% in assay [2] (setting [8]); 53.4% in assay [2] (at 50.0 µM). Besides, the growth inhibition was -5% in assay [3] (setting [7]); 5% in assay [3] (setting [8]); 9.4% in assay [3] (at 50.0 µM); -6% in assay [4] (setting [7]); 5% in assay [4] (setting [8]); 2.7% in assay [4] (at 50.0 µM). Moreover, the growth inhibition was -3% in assay [5] (setting [7]); 3% in assay [5] (setting [8]); 13.8% in assay [5] (at 50.0 µM); -21% in assay [6] (setting [7]); -5% in assay [6] (setting [8]); -6.2% in assay [6] (at 50.0 µM).
